Most compounds without a hit are left out; they make up all but 7.6% or so of the library.
MCF10A rereplic = inducers of DNA re-replication in MCF 10A breast cells. 350,000 compounds, 2.9% hits. MCF 10A DNA re-replication, Hoechst nuclear intensity, 48 h. Potency, µM (titrated, usually from 46.1 µM), most hits filed as activators. AID 624296; note: nearly all actives have a fitted effect of over 50% in size
KB-3-1 tox = kills parental KB-3-1 adenocarcinoma cells; KB-3-1 viability, CellTiter-Glo ATP luminescence, 72 h; Potency, µM (highest dose often 46.1 µM), actives largely listed as cytotoxic; 400,000 compounds, 1.4% hits; AID 1347075; note: nearly all actives have a fitted effect of over 60% in size
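Luminescent ATP read-out (CellTiter-Glo) measures survival of drug-naive KB-3-1 cells after 72 h compound exposure at 37 °C. Titration series was screened from lowest to highest concentration, with DMSO vehicle plates as background controls.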
SW480 rereplic = inducers of DNA re-replication in SW480 colon cancer cells; Potency, µM (highest dose often 46.1 µM), most hits filed as activators; AID 624297; 340,000 compounds, 1.8% hits; SW480 DNA re-replication, Hoechst DNA content imaging, 48 h; note: nearly all actives have a fitted effect of over 55% in size
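DNA re-replication was detected as more nuclei of elevated Hoechst intensity after 48 hr exposure to compound (23 nL pinned per well of 250 cells).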
KCNH2 3.1 block = KCNH2 3.1 (human) potassium channel inhibition. 340,000 compounds, 0.95% hits. AID 720553. U2OS KCNH2 3.1, thallium flux FluxOr; active compounds read low. activity change, % (tested at about 1.8 µM);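 active = maximum activity change below -70%; inconclusive = maximum activity change from -70% to -50%; inactive = maximum activity change above -50%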;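 note: thallium influx rate constant from kinetic fluorescence after stimulation buffer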
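Thallium flux via FluxOr fluorescence (Red40 quencher, 45 min loading) in U2OS cells virally expressing the KCNH2 3.1 isoform (1.77 x 10^8 /mL virus, overnight at 37 C). Rate constants from 2-min kinetic reads post-stimulation, normalised to positive and negative controls.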
hERG WT inh = blocks the wildtype human KCNH2 potassium channel; U2OS, BacMam KCNH2, thallium flux FluxOr; active compounds read low; activity change, % at 1.84 µM; 340,000 compounds, 0.37% hits; AID 720551;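 active = maximum activity change below -70%; inconclusive = maximum activity change between -70% and -50%; inactive = maximum activity change above -50%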
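U2OS cells transduced with wild-type KCNH2 virus are loaded with FluxOr dye for 45 min, and thallium flux is measured in kinetic reads before and after stimulation buffer. Rate constants are normalized to DMSO controls.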
KB-V1 MDR tox = KB-V1 MDR subline cytotoxicity | 400,000 compounds, 3.4% hits | Potency, µM (series often up to 46.1 µM), actives largely listed as cytotoxic | KB-V1 MDR cells viability, CellTiter-Glo, 72 h; note: nearly all actives have a fitted effect of over 60% in size
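Cytotoxicity toward P-gp-expressing KB-V1 cells was determined as loss of CellTiter-Glo luminescence after 72 h at 37 degrees C. Compounds were tested in quantitative HTS format across a concentration range, with curves fitted to normalized data.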
A number is an active result; . = inactive; ? = inconclusive; / = not tested or not shown; ! = a repeat was not active; [ ] = remark or other dose. Unless noted, calls come from the whole dose curve; as a rule, active = well fitted curve in the direction sought with a large enough effect; inconclusive = small, poorly fitted or top-dose-only effect, or another doubt; inactive = no such curve, though single readings can be large; an effect the other way counts as inactive or inconclusive.

SMILES | MCF10A rereplic | KB-3-1 tox | SW480 rereplic | KCNH2 3.1 block | hERG WT inh | KB-V1 MDR tox
O=C(Nc1ccncc1)C1CCCN(S(=O)(=O)c2cccc3cccnc23)C1 (stereo unspecified) | 9.2µM | ? | 2.1µM | . | . | .
CCOc1ccc(Nc2nc(N)nc(CSC(=S)N3CCOCC3)n2)cc1 | . | . | . | . | . | ?
CCOc1ccccc1N(C(=O)c1snc(C(N)=O)c1N)C(C(=O)NC1CCCC1)c1ccco1 (stereo unspecified) | . | . | . | . | . | 10.3µM
O=c1[nH]c(-c2ccco2)nc2sc3c(c12)CCCC3 | . | . | . | . | . | 18µM
COc1cc(O)c(C(CCN2CCN(c3ccccc3)CC2)c2ccc3c(c2)OCO3)c(OC)c1 (stereo unspecified) | ? | . | .[9.22 µM] | -90 | ? | ?
Cn1c(N)nc2nc[nH]c2c1=S | ? | . | . | . | . | ?
CC(C)C(C)NC(=O)COc1ccc(Sc2ccc(OCC(=O)NC(C)C(C)C)cc2)cc1 (stereo unspecified) | . | ? | . | . | . | 2.91µM
O=C(Nc1ccc(O)cc1)c1ccc(NC(=O)c2cccs2)cc1 | 18µM | 18µM | . | . | . | .
Cc1cc(C(=O)CSc2nc3ccccc3o2)c(C)n1C1CC1 | 23µM | . | . | . | . | ?
CC1CCCC(C)N1S(=O)(=O)c1ccc(S(=O)(=O)NCCc2ccncc2)cc1 (stereo unspecified) | . | . | . | . | . | ?
O=C(NNC(=O)C1CCN(S(=O)(=O)c2c(Cl)cccc2Cl)CC1)c1ccccc1O | ? | ? | ? | . | . | 18.4µM
Cc1cccc(NC(=O)CSc2nc3ccc(NC(=O)c4ccccc4)cc3s2)c1 | / | . | / | / | / | .
CCC(CO)[n+]1c(C)cc(/C=C2\Sc3ccccc3N2Cc2ccccc2)cc1C (stereo unspecified) | ? | 1.64µM | ? | . | . | .
CCN(CC)S(=O)(=O)c1ccc(C(=O)Nc2nnc(NC(=S)Nc3ccccc3)s2)cc1 | ? | . | ? | . | . | .
COc1ccc(C(=O)CN2C(=O)N(c3cc(C)cc(C)c3)S(=O)(=O)c3ccccc32)cc1 | / | . | / | / | / | .
CCC(C)NCCCOc1c(C)cc(C)cc1Br (stereo unspecified) | ? | . | 16µM | . | . | .
O=S(=O)(N1CCN(c2nc(-c3cccs3)nc3ccccc23)CC1)C(F)(F)F | / | . | / | / | / | .
CCCCCCc1cc2cc(-c3nnc(-c4cc(OC)c(OC)c(OC)c4)o3)c(=O)oc2cc1O | 0.52µM | ? | 8.2µM | . | . | ?
CCCC1=Nc2cc(C(=O)NC(C)c3ccccc3)ccc2Sc2ccc(C)cc21 (stereo unspecified) | / | . | / | / | / | .
COc1ccc(-c2cn3nc(N4CCCC(C(=O)Nc5ccccc5F)C4)sc3n2)cc1 (stereo unspecified) | / | . | / | / | / | .
Cc1cc(C)c(S(=O)(=O)N2CCCCC2CCNC(=O)C(=O)NCC2CCCO2)c(C)c1 (stereo unspecified) | . | . | . | . | . | ?
O=C(Nc1ccc(Cl)c(S(=O)(=O)N2CCOCC2)c1)C1CCCC1 | . | . | . | . | . | .
Cc1cc(C)c(S(=O)(=O)ON2C(=O)c3ccccc3C2=O)cc1C | 7.3µM | . | ? | . | . | .
COc1ccc(NC2=Nc3cccc4cccc2c34)cc1OC | . | . | . | . | . | ?
COc1ccnc2c1c(=O)n(Cc1ccc(Cl)cc1)c(=O)n2C | ? | . | ? | . | . | .
SMILES | MCF10A rereplic | KB-3-1 tox | SW480 rereplic | KCNH2 3.1 block | hERG WT inh | KB-V1 MDR tox
Nc1ccc2nn(-c3ccc(F)cc3)nc2c1 | 18µM | . | ? | . | . | .
Oc1cccc2ccc(/C=C/c3c(F)cccc3Cl)nc12 | . | ? | 18µM | . | . | .
COc1cc(NC(=O)c2nccn2C)cc(C(=O)Nc2cccc(C(F)(F)F)c2)c1 | . | . | ? | ? | . | 4.1µM!
CC[C@]12c3[nH]c4cc(CCC(=O)N(C)C)ccc4c3CCN1C(=O)[C@@H](CC(=O)NCCCOC)C[C@@H]2C(=O)N1CCN(C(=O)c2ccco2)CC1 | . | . | . | . | . | .
CCOC(=O)C1=CCC(c2cccc(Cl)c2)N(S(=O)(=O)c2ccc(C)cc2)C1 (stereo unspecified) | / | . | / | / | / | ?
O=C(Nc1ccc2c(c1)OCCO2)c1ccc(Br)c(S(=O)(=O)N2CCOCC2)c1 | ? | . | . | . | . | ?
COc1ccccc1-c1cn(-c2ccccc2)c(=S)[nH]1 | . | ? | ? | . | . | ?
CC(=O)C1CCN(c2ncc(-c3cccc(N(C)C)c3)s2)CC1 | / | . | / | / | / | .
CN(CCCNC(=O)c1cc2c(Cl)nc3ccccc3c2s1)Cc1ccccc1 | ? | . | 21µM | / | -307 | .

Source: PubChem BioAssay (National Center for Advancing Translational Sciences (NCATS))
